Data as given in PubChem BioAssay (NCI).
This is part of a sample that, as a whole, favours compounds with a hit. Of some 83,000 tested, about 20% had one in any assay.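 How to read the values: 0–100, growth inhibition (40 = 60% inhibited); 0, no net growth; -100 to 0, cell death (-40 = 40% of starting cells died; -100 = all dead).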 Values without a mark were called inactive. Active and inactive are the calls of the source. The calls were made as follows: active = growth percent below 10; inactive = the rest.

Tests used:
Test in all cases: NCI-60 one-dose screen, 48 h (100 = growth as untreated, 0 = no growth, -100 = all killed)
Conditions in all cases: 10 µM unless noted
[1] = system: HCT-15 colon
[2] = system: HT29 colon
[3] = system: SNB-75 CNS
[4] = system: SNB-19 CNS
[5] = system: U251 CNS
[6] = system: PC-3 prostate
[7] = system: SK-MEL-5 melanoma
[8] = system: UACC-62 melanoma
[9] = system: SK-MEL-28 melanoma
[10] = system: LOX IMVI melanoma

| Compound | growth [1] | growth [2] | growth [3] | growth [4] | growth [5] | growth [6] | growth [7] | growth [8] | growth [9] | growth [10] |
| --- | --- | --- | --- | --- | --- | --- | --- | --- | --- | --- |
| C[C@@H]1CC[C@@H]2[C@@H]1[C@H](OC(=O)c1ccc3ccccc3c1)[C@]1(C3CCCCC3)C[C@@H](OC(=O)CO)[C@@]2(C)O1 | 40.9% | 20.7% | 64.9% | 84.1% | 48.9% | 22.2% | 88.6% | 73.6% | 70.2% | – |
| COc1ccc(Oc2nc(Nc3ccc(N4CCCCC4)nc3)ncc2NC(=O)c2cc(OC)cc(OC)c2)cc1 | 17.8% | 13.8% | 34.1% | 41.5% | 35.1% | 35.6% | 28.7% | 18.8% | 53.9% | – |
| Clc1cnc(Nc2ccc(OCCN3CCCC3)cc2)nc1NCc1ccco1 | 6.01% (active) | 11.3% | -3.83% (active) | 38.6% | 19.6% | 28.7% | 46.1% | 46.5% | 51.7% | – |
| COC(=O)c1ccc(CSc2nnc(-c3ccncc3)o2)cc1 | 108% | 109% | 81.9% | 110% | 104% | 87.5% | 112% | 97.5% | 107% | – |
| Clc1ccc2c(NCCCN3CCN(c4nc(-n5ccnc5)nc5ccccc45)CC3)ccnc2c1 | -64.6% (active) | -16.2% (active) | 100% | 99.5% | 97.2% | 78.4% | -94.8% (active) | 93.4% | -86.9% (active) | – |
| Cc1cc(N2CCCCC2)nc(N(CCNc2ccnc3cc(Cl)ccc23)Cc2ccccn2)n1 | 17.6% | 13.1% | 80.3% | 75% | 41.8% | 45.1% | 48.8% | 67.5% | 62.7% | – |
| O=C(CCc1nc(-c2cccc(Cl)c2)no1)Nc1ccccn1 | 95.2% | 106% | 93.7% | 97.6% | 111% | 97.4% | – | 91% | 99.5% | 97.3% |
| CCCCOc1ccc(NC(=O)n2nc(N=NN(C)C)c3ccc(Cl)cc32)cc1 | 105% | 98.1% | 89.1% | 106% | 118% | 88.5% | 107% | 86.4% | 106% | – |
| COc1ccc(Oc2nc(Nc3ccc(N4CCOCC4)nc3)ncc2NC(=O)c2cc(OC)cc(OC)c2)cc1 | 52.9% | 77.8% | 70.6% | 80.6% | 84.2% | 67.9% | 70.9% | 69.3% | 79.8% | – |
| CCCCCOC(=O)c1cccc(NC(=O)CN(CC)CC)c1 | 107% | 79.6% | 103% | 106% | 103% | 77.1% | – | 103% | 108% | 101% |
| Cc1c(C(=O)O[C@H]2[C@@H]3[C@H](C)CC[C@H]3[C@]3(C)O[C@@]2(C2CCCCC2)C[C@H]3OC(=O)CO)ccc2ccccc12 | 14.2% | -4.24% (active) | 82.6% | 60.8% | 4.41% (active) | 9.25% (active) | 68.6% | 61.3% | 59.7% | – |
| C=C1C(=O)O[C@H]2[C@H]1CC/C(COC(=O)/C=C\C(=O)NCc1ccc(Cn3c(=O)sn(-c4ccc(Cl)cc4)c3=O)cc1)=C\CC[C@@]1(C)O[C@@H]21 | -33.8% (active) | -28.3% (active) | -83.5% (active) | -8.33% (active) | -78.3% (active) | -64.1% (active) | – | -97.6% (active) | -93.5% (active) | -84.9% (active) |
| COC(=O)c1ccc2oc(NC(=O)c3ccc(N4CCOCC4)c([N+](=O)[O-])c3)nc2c1 | 107% | 95.6% | 79.7% | 92.4% | 92.2% | 89.5% | 104% | 90.6% | 97.4% | – |
| Cc1c(C)c2c(c(C)c1NC(=O)/C=C\C(=O)O)CCC(C)(CCCC(C)CCCC(C)CCCC(C)C)O2 (stereo not given) | 2.82% (active) | 20.7% | 33.2% | 78.1% | 60.2% | 16.6% | -97.7% (active) | 22.8% | -10.6% (active) | – |
| COc1ccc(C(=O)/C=C/C23c4ccccc4C(c4ccccc42)C2C(=O)NC(=O)C23)cc1 (stereo not given) | 91.3% | 97.3% | 85% | 92.6% | 93.7% | 102% | 95.9% | 90.6% | 108% | 90.1% |
| Cc1cc(N(CCCNc2ccnc3cc(Cl)ccc23)Cc2ccccn2)nc(N2CCCC2)n1 | 48.3% | 44% | 75.4% | 91.2% | 74.8% | 50.5% | 65.6% | 95.1% | 88% | – |
| CCCc1nc2ccccn2c1Nc1ccc(C(=O)NO)cc1 | 89.8% | 92.7% | 82.2% | 85% | 95.9% | 83% | 101% | 82.7% | 95.7% | – |
| CN1CCN(C(=O)[C@@]2(C)CC[C@]3(C)CC[C@]4(C)C(=CC[C@@H]5[C@@]6(C)C/C(=C/c7ccncc7)C(=O)C(C)(C)[C@@H]6CC[C@]54C)[C@@H]3C2)CC1 | 30.2% | 10.9% | 62.7% | 62.7% | 32.6% | 23.8% | 39.3% | 37.8% | 48.7% | 28.5% |
| Cc1cc(Cl)nc(N(CCCNc2ccnc3cc(Cl)ccc23)Cc2ccccn2)n1 | 35.2% | 10.2% | 64.1% | 66.5% | 43.9% | 54.2% | 34.1% | 55.9% | 68% | – |
| Cc1cc(N(CCCNc2ccnc3cc(Cl)ccc23)Cc2ccccn2)nc(N2CCOCC2)n1 | 87.3% | 56% | 69.2% | 93.9% | 94.8% | 74% | 105% | 106% | 106% | – |
| C=C(CNCCc1ccc(O)cc1)[C@@H]1CC[C@]2(COC3CCCCO3)CC[C@]3(C)[C@H](CC[C@@H]4[C@@]5(C)CCC(N)C(C)(C)[C@@H]5CC[C@]43C)[C@@H]12 (stereo not given in full) | -93% (active) | -93.8% (active) | -88% (active) | -85.8% (active) | -91.7% (active) | -91% (active) | -97.9% (active) | -87% (active) | -94.9% (active) | – |
| C=C(C)[C@@H]1CC[C@]2(CN)CC[C@]3(C)[C@H](CC[C@@H]4[C@@]5(C)CCC(N)[C@@](C)(CO)[C@@H]5CC[C@]43C)[C@@H]12 (stereo not given in full) | -47.6% (active) | -60.6% (active) | 75.6% | -10.5% (active) | -93.8% (active) | 6.4% (active) | -97.2% (active) | -79.6% (active) | -94.2% (active) | – |
| COc1ccc(/C=C(\C#N)n2nnc3cc(F)c(F)cc32)c(OC)c1OC | 43.7% | 64.5% | 82% | 82.9% | 73.9% | 57.9% | 60.5% | 58.6% | 77.3% | – |
| N#Cc1cccc(-c2nc3ccccn3c2NCCN2CCOCC2)c1 | 105% | 92.8% | 71.1% | 100% | 98.2% | 89.5% | 104% | 95.5% | 107% | 92.5% |
| O=C1C2=C(CCN(Cc3ccccc3)C2)N2CCN=C2N1Cc1ccc(C(F)(F)F)cc1 | 13% | 31% | 38.1% | 27.7% | 21.8% | 20.3% | 14.2% | 18.4% | 47.1% | 29.2% |
| C=C1c2c(C)nn(-c3ccc(NC(C)=O)cc3)c2N(C)C23CC1C1(C)c4c(C)nn(-c5ccc(NC(C)=O)cc5)c4N(C)C(C)(CC12)C3 (stereo not given) | 11% | 31.1% | 99% | 43.6% | 33.3% | 22.7% | 19.1% | 37% | 46.9% | – |
| Cc1nc2ccccc2c(/C=C/c2ccc(Cl)cc2)c1C(=O)/C=C/c1ccc(Cl)cc1 | -31.3% (active) | 3.75% (active) | 81.5% | -48.2% (active) | -71.6% (active) | -18% (active) | – | -42.9% (active) | – | -93.8% (active) |
| COc1ccc(-n2ncn(CCCCCCn3cnn(-c4ccc(OC)cc4)c3=O)c2=O)cc1 | 95.3% | 101% | 79.8% | 90.3% | 94.3% | 84.8% | 95.2% | 76.5% | 98% | – |
| Cc1ccccc1NC(=O)CN(C)C | 105% | 90.9% | 92.6% | 98.8% | 104% | 98.3% | 105% | 99.3% | 96.9% | 99.9% |
